# From PubChem BioAssay AID435022 (Sanford-Burnham Center for Chemical Genomics, 2010)
# About 1,100 (0.33%) of roughly 330,000 compounds were called active. No stated cut-off is given here; in the data, active means inhibition above about 35%; inactive means the rest. The sample as a whole holds a higher share of actives than the screen did.
# Test: lowers stimulated NF-kB luciferase signal in 697 B cells – cell-based, luminescence, uHTS, B-cell NF-kB inhibitor project, primary screen (AID 435022)
# Conditions: 697 B-cell NF-kB luciferase reporter, PMA/ionomycin, 16 h; at 4 µM; stronger effect = higher value
row,Compound,inhibition
1,COC(=O)COc1cc(C)cc2oc(=O)c3c(c12)CCCC3,13.3% (inactive)
2,CN1C2C=C(N(C(=O)c3ccc(Cl)cc3)c3ccccc3)CC1CC2 (stereo not given),-2.33% (inactive)
3,COc1cc(-n2c(=S)[nH]c3ccc(C)cc3c2=O)c(Cl)cc1Cl,-21.6% (inactive)
4,CCCCCCCCCCCCn1ccc(=N)cc1,90.6% (active)
5,CCOc1ccc(C2SCC(=O)Nc3c2c(C)nn3C2CCOC(C)(C)C2)cc1 (stereo not given),24.3% (inactive)
